CYP2C19 act = human CYP2C19 activators, primary screen, biochemical, luminescence; 96,000 tested, under 10 active; recombinant CYP2C19, luciferin-H EGE luminescence; hits give high values; 0 = fully inhibited enzyme, 1 = untreated enzyme; AID 1025, 2008; activation factor at 5 µM;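 active means activation factor of at least 2 at 5 µM in the primary screen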;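 further: 0 = wells with 2.5 mM tranylcypromine and 1 = vehicle-only wells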
CYP2C9 act = human CYP2C9 activators, primary screen, biochemical, luminescence; Cytochrome P450 2C9 (Homo sapiens), P11712; activation factor at 5 µM; recombinant CYP2C9, luciferin-H conversion; hits give high values; factor 1 = untreated enzyme, 0 = blocked; 96,000 tested, 1.4% active; AID 1024, 2008;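 active means activation factor of 2 or more for CYP2C9 at a 5 µM dose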;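 further: 0 = sulfaphenazole-blocked wells and 1 = vehicle-only wells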
Target sequence (P11712 whole entry, looked up): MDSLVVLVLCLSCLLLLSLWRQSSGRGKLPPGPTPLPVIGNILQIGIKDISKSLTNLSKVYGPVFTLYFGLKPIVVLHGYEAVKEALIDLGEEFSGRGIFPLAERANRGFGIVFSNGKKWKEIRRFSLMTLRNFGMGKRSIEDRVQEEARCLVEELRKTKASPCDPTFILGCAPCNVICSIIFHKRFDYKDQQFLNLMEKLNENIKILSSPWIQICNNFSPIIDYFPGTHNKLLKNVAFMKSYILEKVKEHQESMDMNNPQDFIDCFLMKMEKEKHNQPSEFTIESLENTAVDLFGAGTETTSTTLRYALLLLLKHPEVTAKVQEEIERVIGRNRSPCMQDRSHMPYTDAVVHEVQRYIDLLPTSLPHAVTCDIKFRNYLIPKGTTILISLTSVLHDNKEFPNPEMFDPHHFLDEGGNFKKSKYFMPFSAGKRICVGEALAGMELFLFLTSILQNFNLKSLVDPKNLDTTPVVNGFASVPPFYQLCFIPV
CYP2C19 inh = blockers of cytochrome P450 2C19 activity – biochemical, luminescence, ADME assay, primary screen; 96,000 tested, 21% active; AID 778, 2007; P33261; inhibition, % at 5 µM; CYP2C19 Supersomes, luciferin-H EGE luminescence, 30 min;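 active means CYP2C19 inhibition above a set limit at 5 µM in the primary screen, cut at about 50% in these data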;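 further: plate controls were negative control wells for no effect and 2.5 mM tranylcypromine positive control for full effect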
Measles CPE = compounds protecting cells from measles virus cytopathic effect, primary screen, measles RdRp inhibitor project, single point, MLSMR library, absorbance. 140,000 tested, 1.5% active. AID 841, 2007. Measles virus-infected cells, CPE protection. protection (pct of control), % at 4 µM; in the data active means protection mostly above about 24%, no sharp cut-off; inactive means mostly below about 26%
CYP2C9 inh = blockers of cytochrome P450 2C9 activity – biochemical, luminescence, ADME assay, primary screen; CYP2C9 Supersomes, luciferin-H conversion; inhibition, % at 5 µM; 96,000 tested, 20% active; AID 777, 2007;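 active means blocking of liver enzyme CYP2C9 beyond about 50% at 5 µM, limit read from the data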
Numbers without * were called inactive; / = no result shown. This is a sample that favours compounds with a hit; in the whole collection about 22% have one here.

SMILES	CYP2C19 act	CYP2C9 act	CYP2C19 inh	Measles CPE	CYP2C9 inh
CC1CC(NC(=O)Cc2ccc(Br)cc2)CC(C)(C)C1 (stereo unspecified)	/	/	/	5.3	/
CC1CCCN(CC(=O)Nc2ccc(S(=O)(=O)NC3CCCCC3)cc2)C1 (stereo unspecified)	0.2	0.5	78.3*	5.2	52.1*
CC(C)C(=O)Nc1cc(S(=O)(=O)Nc2ccc(Cl)cc2)ccc1Cl	/	/	/	44.6*	/
Cc1ccc2c(c1)NC(=O)C(CC(=O)NCCN(CC(C)C)CC(C)C)O2 (stereo unspecified)	1	0.5	4.5	-0.3	51.3*
CCOC(=O)c1c(NC(=O)Cn2nnc(-c3ccc(Cl)cc3)n2)sc(CC)c1C	0.9	0.3	14.8	4.6	73.8*
CCOC(=O)c1ccc(NC(=O)CSc2n[nH]c(-c3ccncc3)n2)cc1	0.5	0	47.9	4.5	96.4*
C=CCOC(=O)CCC(=O)Nc1cc(OC)nc(OC)n1	0.6	0.8	41.2	6.0	22.4
Cn1c(NC(=O)c2cc(Br)ccc2Cl)cc(=O)n(C)c1=O	0.4	0.7	59.4*	10.5	28.9
CCC(=O)N1CCc2cc(S(=O)(=O)CCC(=O)Nc3ccc(F)c(F)c3)ccc21	0.7	0.5	27.8	9.5	52.3*
CCn1c(COc2ccc(C)cc2)nnc1SCC(=O)Nc1ccc(S(N)(=O)=O)cc1	0.9	0.8	6.6	17.1	21.8
COc1ccc(Cl)cc1S(=O)(=O)N1CCN(Cc2ccc3c(c2)OCO3)CC1	0.3	0.7	73.8*	6.4	30.3
CCCCCOC(=O)C1C(c2ccccc2)C(C(=O)O)C1c1ccccc1 (stereo unspecified)	/	/	/	10.1	/
COC(=O)NNC(=O)CCCOc1ccc(Cl)cc1Cl	/	/	/	13.5	/
COc1ccccc1NC(=O)c1nnn(CC(=O)Nc2ccccc2)c1N	/	/	/	4.9	/
O=C(Nc1scc(-c2ccccc2)c1C(=O)O)c1ccco1	0.9	0.9	11.7	26.1	11.9
O=S(=O)(Nc1ccccc1)c1ccc(Oc2ncc(C(F)(F)F)cc2Cl)cc1	0.9	0.8	7.1	41.2*	20.6
O=C(N/N=C/c1cccs1)c1ccccn1	1.2	1.1	-17.1	42.2*	-12.2
CCc1cccc(CC)c1N(COC)C(=O)Cn1nnc2ccccc21	0.2	0	82.4*	13.1	99.7*
O=C(CSc1nnc(-c2cccnc2)n1-c1ccccc1)NCc1ccc2c(c1)OCO2	1	0.8	-2.2	24.4	18.5
O=C(CSc1nnc(SCc2ccccc2)s1)N/N=C/c1c(Cl)cccc1Cl	/	/	/	6.4	/
Cc1cnc(C(=O)Nc2ccc(N3CCOCC3)cc2)cn1	/	/	/	17.8	/
O=c1cc(-c2ccccc2)nc2nc(-c3ccco3)[nH]n12	1.1	0.5	-12.1	16.6	51.9*
CC1(C(=O)NC2CCCC2)CCC(=O)N1Cc1ccc2c(c1)OCO2 (stereo unspecified)	0.9	0.6	6.1	3.9	40.4
O=C(Cn1cc2c(n1)CCCC2)Nc1cc(-c2cccc(Cl)c2)no1	0.7	0.4	25.7	34.9	56.9*
CCOc1ccc(OCC)c(S(=O)(=O)N2CCCCC2C)c1 (stereo unspecified)	0.1	0.5	89.3*	6.8	52.6*
SMILES	CYP2C19 act	CYP2C9 act	CYP2C19 inh	Measles CPE	CYP2C9 inh
COc1cc2[nH]c(=O)n(CCC(=O)NCc3cccnc3)c(=O)c2cc1OC	1	1	2.0	66.6*	1.0
O=C(NNS(=O)(=O)c1ccc2ccccc2c1)c1cccs1	/	/	/	28.5	/
O=C(NCc1ccccc1Cl)c1cccc(NC(=O)c2ccccc2)c1	/	/	/	6.6	/
CCOc1ccc(C(=O)N/N=C/c2ccc(-c3ccc(S(=O)(=O)Nc4ncccn4)cc3)o2)cc1	0.9	0.3	13.1	11.1	72.1*
COc1ccccc1N1C(=O)C2CC=CC(C)C2C1=O (stereo unspecified)	0.7	0.9	35.0	7.1	13.5
COc1ccc(N(CC(=O)NCCSC(C)(C)C)S(C)(=O)=O)c(OC)c1	1	1	4.0	3.5	-1.8
CCCC(=O)C1=C(O)C(C(=O)OC)C(C)(C)CC1=Nc1ccc(N)cc1 (stereo unspecified)	0.5	0.6	51.7*	0.3	42.3
CCC(C)c1ccc(OCCN2CCCC2)cc1 (stereo unspecified)	1	0.9	-2.1	19.5	6.7
Cc1cc(NC(=O)CSc2ncccn2)no1	/	/	/	14.3	/
Cc1ccc(CSc2nc3ccncc3n2CC(=O)Nc2cc(C)cc(C)c2)cc1	/	/	/	6.0	/
COc1ccc(CNC(=O)C(C#N)c2nc3ccccc3nc2N2CCN(C)CC2)cc1 (stereo unspecified)	0.4	0.5	58.5*	6.2	46.3
CC(C)c1ccc(C2CC(=O)N3CN(C)CSC3=C2C#N)cc1 (stereo unspecified)	1	0.8	0.5	7.6	21.9
NC(=O)c1ccc(N2CCCCC2)c(N2C(=O)C3CC=CCC3C2=O)c1 (stereo unspecified)	0.5	0.7	50.5*	21.4	30.6
Cc1cc2cc(CN(Cc3ccco3)S(=O)(=O)c3c(C)ccc4nsnc34)c(=O)[nH]c2cc1C	0.9	1	8.5	12.4	-2.7
Cc1ccc(S(=O)(=O)n2nc(OC(=O)c3cccs3)cc2N)cc1	0.9	0.9	5.5	5.3	10.2
CCc1c(C)sc(NC(=O)c2ccco2)c1C(=O)N1CCCCC1	1	0.9	2.4	37.5*	6.8
CCc1ccc(N(CC(=O)NC2CCCCC2)S(=O)(=O)c2c(C)noc2C)cc1	1	1	1.6	8.1	2.1
Cn1c(CC(=O)Nc2ccc(F)cc2)c(Sc2ccccc2)c2ccccc21	/	/	/	20.2	/
CCOC(=O)N=S(=O)(Oc1ccc([N+](=O)[O-])cc1)c1ccccc1 (stereo unspecified)	0.2	0.7	77.8*	6.9	28.9
CCn1c(SC)nc2c(c1=O)SC(C)C2 (stereo unspecified)	0.9	0.9	9.3	45.7*	11.9
CCSc1nnc(NC(=O)C2CC=CCC2C(=O)O)s1 (stereo unspecified)	1	0.2	-0.2	51.1	79.2*
COc1cc(/C=C2\SC(c3ccc(C)cc3)=NC2=O)cc(OC)c1O	0.3	0.2	70.7*	7.1	81.7*
O=C(Nc1nc2c(s1)C(=O)CCC2)c1ccccc1	0.6	0.5	40.6	5.1	53.0*
CC12CCC(C(=O)Nc3ccccc3Cl)(C(Br)C1=O)C2(C)C (stereo unspecified)	/	/	/	36.3*	/
CCOc1cc(-n2ncc(C#N)c2N)nc(SC)n1	/	/	/	14.0	/
CCOC(=O)c1c(C)[nH]c(C)c1C(=O)CSc1nnnn1-c1ccccc1	0	0.1	99.0*	7.9	88.1*
COc1ccc(-c2c(-c3ccc(O)cc3O)n[nH]c2C)cc1OC	0	0.1	99.6*	3.2	92.4*

Screening data deposited in PubChem BioAssay by several laboratories.
